Most compounds without a hit are left out; they make up all but 1.7% or so of the library.
TrxR1 inh: qHTS Assay for Inhibitors of Mammalian Selenoprotein Thioredoxin Reductase 1 (TrxR1): qHTS. Thioredoxin reductase 1, cytoplasmic (Rattus norvegicus), O89049. recombinant rTrxR1, NADPH fluorescence consumption, selenite substrate. Potency, µM (series often up to 114 µM), inactives show at the highest dose activity change, negative = inhibition, most hits filed as inhibitors. 1% of 390,000 active. AID 588453, 2011; also: % is scaled to controls: 0 for no effect and ±100 for the full control effect; nearly all actives have a fitted effect of over 65% in size
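Rat TrxR1 (90 nM in the dispensed reagent) was pre-reduced with 400 uM NADPH for 5 min at room temperature, then incubated with compound for 15 min. After 400 uM selenite was added, NADPH fluorescence (Ex 340/Em 450 nm) was followed for 8 min.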
IDH1 R132H inh: qHTS for Inhibitors of mutant isocitrate dehydrogenase 1 (IDH1): qHTS; IDH1-R132H enzyme, NADPH consumption, diaphorase/resazurin fluorescence; Isocitrate dehydrogenase [NADP] cytoplasmic (Homo sapiens), O75874; Potency, µM (series often up to 76.6 µM), inactives show at the highest dose activity change, negative = inhibition, usual class: inhibitors; 0.093% of 390,000 active; also: % is scaled to controls: 0 for no effect and ±100 for the full control effect; nearly all actives have a fitted effect of over 65% in size
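IDH1-R132H (0.5 ug/mL) preincubated 30 min with compound, then NADPH (0.016 mM) and alpha-KG (2 mM) added; 80 min at RT, pH 7.5. Remaining NADPH coupled via diaphorase/resazurin to fluorescence (540/590 nm); concentration-response curves normalized to no-enzyme control.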
Apoferritin bind: qHTS Assay for Identification of Novel General Anesthetics | apoferritin/1-aminoanthracene competitive binding, fluorescence | Potency, µM (doses to about 77.5 µM), for inactives: at the highest dose activity change, negative = displacement, usual class: inhibitors | 0.074% of 350,000 active; also: % is scaled to controls: 0 for no effect and ±100 for the full control effect; nearly all actives have a fitted effect of over 20% in size
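Horse-spleen apoferritin (10 uM) was mixed with 50% saturated 1-aminoanthracene in PBS, exposed to compounds for 10 min at room temperature, and read for fluorescence (ex 380 nm, em 535 nm). Competitive displacement was fitted with a four-parameter Hill equation.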
GRP78 ERSR act: qHTS for Inducers of the Endoplasmic Reticulum Stress Response (ERSR) in Human Glioma: qHTS; 0.02% of 420,000 active; U87-MG GRP78 promoter luciferase reporter, 16 h; Potency, µM, without a hit: top-dose activation, most hits filed as activators; also: series mostly up to about 76 µM; % of control where 0% means no effect; nearly all actives have a fitted effect of over 35% in size
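ERSR induction read as luciferase luminescence (Bright-Glo, 10 min at room temperature) in stably transfected human U87-MG glioma cells exposed to compounds for 16 h, using GRP78 as sensor.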
TrxR1 substrate: qHTS Assay for Substrates of Mammalian Selenoprotein Thioredoxin Reductase 1 (TrxR1): qHTS | Thioredoxin reductase 1, cytoplasmic (Rattus norvegicus), O89049 | purified TrxR1 substrate turnover, NADPH consumption readout | Potency, µM (titrated, usually from 114 µM), inactives show at the highest dose activity change, negative = substrate turnover | 0.01% of 390,000 active | AID 588456, 2011; also: % is scaled to controls: 0 for no effect and ±100 for the full control effect; nearly all actives have a fitted effect of over 50% in size
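Rat TrxR1, dispensed at 90 nM, was prereduced with 400 uM NADPH (final) for 5 min at ~22 deg C, then incubated with compound 15 min before 400 uM selenite. A first-read NADPH fluorescence drop versus no-compound background flagged substrates.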
ALOX12 inh: Primary qHTS assay for inhibitors of human arachidonate 12S-lipoxygenase (ALOX12): Round 2; purified 12hLO, xylenol orange hydroperoxide absorbance; AID 1671190, 2021; Potency, µM (top dose mostly 108 µM), without a hit: at the top dose activity change, negative = inhibition, most hits filed as inhibitors; 1.1% of 580,000 active; also: % is scaled to controls: 0 for no effect and ±100 for the full control effect
Target sequence (P18054 whole entry, looked up): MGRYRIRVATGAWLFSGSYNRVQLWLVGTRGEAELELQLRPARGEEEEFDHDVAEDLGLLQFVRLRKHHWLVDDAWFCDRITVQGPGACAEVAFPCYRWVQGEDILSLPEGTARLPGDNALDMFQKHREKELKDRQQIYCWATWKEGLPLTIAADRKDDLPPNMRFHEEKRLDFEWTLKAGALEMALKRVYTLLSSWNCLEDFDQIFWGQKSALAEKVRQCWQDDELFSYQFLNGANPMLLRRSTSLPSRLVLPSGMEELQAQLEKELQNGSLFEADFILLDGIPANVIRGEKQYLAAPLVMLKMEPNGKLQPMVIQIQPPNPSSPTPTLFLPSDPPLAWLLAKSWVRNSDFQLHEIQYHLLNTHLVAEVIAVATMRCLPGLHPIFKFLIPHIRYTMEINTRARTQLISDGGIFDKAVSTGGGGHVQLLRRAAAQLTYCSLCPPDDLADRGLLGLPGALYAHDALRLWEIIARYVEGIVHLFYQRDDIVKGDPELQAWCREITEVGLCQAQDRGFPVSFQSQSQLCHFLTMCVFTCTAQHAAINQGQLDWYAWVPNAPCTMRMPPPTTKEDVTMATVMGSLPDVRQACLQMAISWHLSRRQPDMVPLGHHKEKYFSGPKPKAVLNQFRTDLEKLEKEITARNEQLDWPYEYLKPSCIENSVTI
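Purified human 12hLO (150 nM final) in 25 mM Hepes, 0.01% Triton X-100, pH 7.0 was preincubated 15 min at room temperature with compound. Then 40 uM arachidonic acid was added, 30 min. Hydroperoxide was read by Fe-XO absorbance ratio 573/405 nm.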
The depositor's hits bear a star; ? = inconclusive; · = no result given; ! = not confirmed by another sample; [ ] = remark or other dose. Calls follow the shape of the dose curve; as a rule, active = well fitted curve in the direction sought with a large enough effect; inconclusive = small, poorly fitted or top-dose-only effect, or another doubt; inactive = no such curve, though single readings can be large; an effect the other way counts as inactive or inconclusive. Potency is read from the fitted curve at half-maximal effect.

SMILES	TrxR1 inh	IDH1 R132H inh	Apoferritin bind	GRP78 ERSR act	TrxR1 substrate	ALOX12 inh
CC(=O)Nc1ccc(/C(N=Nc2ccccc2)=N/N=C(N)N)cc1	11%[11.4 µM]	5%	·	0%	11%[11.4 µM]	40µM*
Cc1oc(-c2ccc(Cl)cc2)nc1CS(=O)CC(=O)NC1CCCC1 (centres undefined)	45µM*	13%	-14%	-2%	-5%	-18%
O=C(c1ccccc1F)N(Cc1cccs1)c1ccc(O)cc1	·	·	·	·	·	-1%
Cc1nc(S(=O)(=O)c2ccc(Cl)cc2)c(NCc2ccccc2)o1	45µM*	2%	48%	-3%	-1%	-14%
S=C(Nc1ccccc1)Nc1nc2ccccc2n1CCOc1ccc(Br)cc1	-19%	2%	5%	-2%	-7%	28µM*
CC(C)Oc1ccc(C(=O)Nc2ccc(N(C)C)cc2)cc1	5%	8%	1%	-1%	-4%	-23%
CC(=O)Nc1ccc(C(=O)c2ccccc2)cc1	7%[57.1 µM]	8%	?	0%	-8%[57.1 µM]	1%
CCCCCCCCOc1c(OC)cc(/C=C/C(=O)N2CCN(c3ccc(C)c(C)c3)CC2)cc1OC	·	·	2%	0%	·	·
CN1CCN(c2ccnc(-c3ccoc3)n2)CC1	·	·	·	1%	·	22µM*
NC(=O)c1c(NC(=O)c2ccc(F)cc2)sc2c1CCC2	?	-4%	-9%	0%	6%	18µM*
Cc1nc([N+](=O)[O-])c(Br)n1Cc1ccc(Cl)c(Cl)c1	10µM*	?	?	-14%	-4%	-7%
CCOc1ccc(OCCn2c(=S)[nH]c3ccccc32)cc1	-21%	7%	-15%	5%	-11%	?
Cc1cccc(C(=O)N=c2c(C#N)cc3c(=O)n4cccc(C)c4nc3n2Cc2ccco2)c1	6.3µM*	0%	18%	-2%	106%	35µM*!
CCOC(=O)C1=C(c2ccccc2)OC(N)=C(C#N)C1c1cccnc1 (centres undefined)	-3%[57.1 µM]	5%	-8%	11%	-7%	-3%
COc1cc2c3cc1OCc1c(O)c(OC)cc4c1C(Cc1ccc(cc1)Oc1cc(ccc1O)CC3N(C)CC2)N(C)CC4 (centres undefined)	10%	·	-1%	-5%	-3%	·
COc1ccc(OCC(=O)NC(=S)NNC(=O)COc2ccc(Br)cc2Cl)cc1	-6%[57.1 µM]	-8%	?	11%	1%[57.1 µM]	14µM*
CCOC(=O)CSC1=NC(=O)/C(=C\c2ccc(OC(C)=O)cc2)S1	8.9µM*	-15%	-19%	4%	-8%	?
Cc1ccc(-n2c(COc3cccc(C)c3)n[nH]c2=S)cc1	-16%	21%	-8%	-4%	3%	?
CNC(=O)COc1ccc(Cl)c2cccnc12	7%[57.1 µM]	6%	-6%	-6%	11%[57.1 µM]	1%
O=C1S/C(=C\c2ccc(O)c([N+](=O)[O-])c2)C(=O)N1Cc1cccc([N+](=O)[O-])c1	9%[57.1 µM]	18%	-14%	-3%	3%[57.1 µM]	?
Cc1ccc(CNC(=O)N2CCC(OC3CCN(Cc4ccccc4)CC3)CC2)cc1	·	·	·	·	·	5%
Cc1cc(C(=O)N2CCC3(CC2)CNC(=O)C3)cc(S(N)(=O)=O)c1C	·	·	·	·	·	-1%
O=c1c(-c2cccs2)nc2cnc(Oc3cccc(Cl)c3)nc2n1C[C@H]1CCCO1	·	·	·	-1%	·	0%
CCOc1[nH]c(/N=C/c2ccc(OC)cc2)c(C#N)c1C#N	?	·	·	-4%	-1%	·
O=c1c2ccc(F)cc2sn1-c1ccccc1	·	-4%	·	-13%	·	0.35µM*
SMILES	TrxR1 inh	IDH1 R132H inh	Apoferritin bind	GRP78 ERSR act	TrxR1 substrate	ALOX12 inh
Cc1ccc(CN(C)C(=O)c2ccccc2NC(=O)c2ccccc2)o1	28µM*	-9%	·	-3%	-2%	167%
COc1ccc(-c2cc(C(=O)NNC(=S)NC(=O)c3c(-c4ccccc4)noc3C)[nH]n2)cc1	?	1%	6%	3%	-10%	11µM*
Cc1ccccc1C1C2=C(COC2=O)Nc2c1c(=O)n(C)c(=O)n2C (centres undefined)	·	·	·	·	·	2%
CC(C)[C@H](NS(=O)(=O)c1ccccc1)C(=O)OCC(=O)N1N=C(c2ccc(Cl)cc2)CC1c1ccco1 (some centres undefined)	-34%	4%	-12%	-10%	-4%	40µM*
O=S(=O)(NCC(c1cccs1)S(=O)(=O)c1ccccc1)c1ccccc1 (centres undefined)	0.56µM*	-9%	4%	-5%	1%[57.1 µM]	-23%
Cc1nc(C)c(C(=O)N2CCC3(CC2)CC(N(C(=O)NC(C)C)C2CC2)CCO3)s1 (centres undefined)	·	·	·	·	·	32%
COC(=O)C1=C(C)N(Cc2ccc(OC)cc2)C(=O)/C1=C\c1ccco1	35µM*	8%	-14%	-3%	-8%	?
O=C(Cc1ccccc1F)N1CCCN(c2cc(-c3ccc(Cl)cc3)[nH]n2)CC1	·	·	·	·	·	31%
N#C/C(=N\Nc1cc(Cl)cc(Cl)c1)c1nnc2n1CCCCC2	6%	-4%	?	4%	-4%	16µM*
O=C(Cn1ccc(=O)[nH]c1=O)N1C[C@H]2CC[C@@H]1CN(Cc1cscn1)C2	·	·	·	·	·	8.9µM*
O=C(c1ccccc1F)N1CCc2nc(C3CC3)nc(-c3ccc(Cl)cc3)c2CC1	·	·	·	·	·	20%

Assay outcomes: PubChem BioAssay, National Center for Advancing Translational Sciences (NCATS)
